LANA DNA inh: blocks KSHV LANA C-terminal domain binding to DNA; MBP-C-LANA/FAM-LBS DNA binding, fluorescence polarization; 340,000 compounds, 0.078% hits; AID 504423; inhibition, % at 9 µM;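 active = highest replicate inhibition at or above 60% at 9 µM, even if other replicates fall short; inactive = all replicates below 60% inhibition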;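 note: 0% = neutral control wells and 100% = 4 µM acridine orange control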
Cardiac RTF inh: cardiac RTF calcium desensitization. P19429+P45379. IANBD-labeled cardiac RTF, Ca2+ fluorescence. inhibition, % at 7.15 µM. 340,000 compounds, 0.12% hits. AID 493244;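 active = inhibition above the mean inhibition of all tested compounds plus 3 SD, cut at about 17% in these data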;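 note: assay run at fixed EC70 calcium of 1.6 mM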
cardiac RTF act: cardiac RTF calcium sensitization | IANBD-labeled TnC RTF fluorescence at EC20 calcium; 0% EC20 calcium, 100% full calcium | AID 493008 | activation, % at 7.2 µM | 340,000 compounds, 0.24% hits;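 active = activation above the mean over all tested compounds plus 3 SD, cut at about 30% in these data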;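 note: rise in fluorescence read as greater calcium sensitivity of cardiac thin filaments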
Keap1 Nrf2 FP: inhibitors of human Keap1-Nrf2 protein-protein interaction | 340,000 compounds, 0.15% hits | Keap1 Kelch-Nrf2 peptide fluorescence polarization, 1536-well | inhibition, % at 9.4 µM | Q14145 | AID 504523; in the data active = inhibition above about 12%;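 note: human Keap1 Kelch domain with fluorescein labeled Nrf2 9mer peptide probe; 0% = neutral control wells and 100% = peptide positive control; higher means more block of Keap1 binding to Nrf2 peptide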
Target sequence (Q14145 whole entry, looked up, the tested form may be a part): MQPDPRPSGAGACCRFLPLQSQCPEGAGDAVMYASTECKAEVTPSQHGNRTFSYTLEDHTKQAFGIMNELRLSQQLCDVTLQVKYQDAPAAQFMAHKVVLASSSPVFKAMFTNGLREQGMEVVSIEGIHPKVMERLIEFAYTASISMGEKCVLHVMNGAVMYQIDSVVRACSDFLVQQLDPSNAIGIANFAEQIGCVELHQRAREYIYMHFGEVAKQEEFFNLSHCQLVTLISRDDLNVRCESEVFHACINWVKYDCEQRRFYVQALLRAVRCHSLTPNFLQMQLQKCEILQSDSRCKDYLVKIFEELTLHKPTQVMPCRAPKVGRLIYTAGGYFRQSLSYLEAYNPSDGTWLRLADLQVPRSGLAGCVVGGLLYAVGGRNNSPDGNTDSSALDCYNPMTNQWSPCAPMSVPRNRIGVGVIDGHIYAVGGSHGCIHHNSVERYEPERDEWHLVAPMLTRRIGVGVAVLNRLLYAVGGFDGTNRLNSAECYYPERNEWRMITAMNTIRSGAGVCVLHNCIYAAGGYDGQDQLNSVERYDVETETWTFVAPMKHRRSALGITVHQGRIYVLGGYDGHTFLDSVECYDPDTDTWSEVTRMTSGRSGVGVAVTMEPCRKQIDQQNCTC
eLon inh: E. coli protease La inhibition; P0A9M0; purified E. coli Lon protease, fluorescence polarization; inhibition, % at 7.94 µM; 360,000 compounds, 0.42% hits; AID 602123; in the data active = inhibition above about 13%, passing the limit was not always enough;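 note: 0% = enzyme with probe and DMSO and 100% = no enzyme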
E coli Lon conf: E. coli Lon inhibition confirmation. shares compounds with eLon inh. purified E. coli Lon, fluorescence polarization. inhibition, % at 7.94 µM. 1,400 compounds, 31% hits. AID 602230; in the data active = inhibition above about 16%;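 note: 0% = enzyme with probe and DMSO and 100% = no enzyme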
* marks the source's active call; other numbers are inactive results; i = inactive; ? = inconclusive; / = no result shown; + = active, no number. Only some compounds are listed: those with a hit (about 0.82% of all), similar ones and a draw of the others.

SMILES | LANA DNA inh | Cardiac RTF inh | cardiac RTF act | Keap1 Nrf2 FP | eLon inh | E coli Lon conf
CN(C)Cc1cc(O)c(CN(C)C)cc1O | 10 | -3 | 8 | 5 | 32* | -65
Cc1ccc(/C=C/C(=O)NCCCN2CCN(CCCNC(=O)/C=C/c3ccc(C)o3)CC2)o1 | -1 | -2 | -1 | -1 | 27* | -3
CCN(CC(=O)Nc1ccc(NC(C)=O)cc1)C(=O)c1ccc(=O)[nH]c1 | 0 | 3 | -3 | 7 | -13 | /
CC(=O)C(=Cc1ccccc1)c1ccccc1 | / | / | / | / | -3 | /
Cc1cc2c(cc1C)NC(c1c(C)n(C)n(-c3ccccc3)c1=O)C1=C(CC(C)(C)CC1=O)N2 (stereo unspecified) | 12 | -31 | 13 | -3 | 20* | 4
CC1C(=O)N(Cc2cn(CCC3OCCCO3)nn2)CCS(=O)(=O)N1Cc1ccc(-c2ccc(Cl)cc2)cc1 (stereo unspecified) | / | / | / | / | 13* | 24*
Clc1ccc(/C=N/c2c(-c3ccco3)nc3ccccn23)cc1 | 4 | -10 | 8 | 2 | 26* | -4
COC(=O)c1c(C(=O)OC)c2c(-c3ccccc3)cc3cccc1n32 | / | / | / | / | -54 | /
O=C(NC(=S)Nc1ccc2[nH]c(=O)[nH]c2c1)c1ccccc1[N+](=O)[O-] | 0 | -4 | 3 | -6 | -8 | /
CC(=O)Nc1c(Cl)cc2c(c1Cl)Cc1cc(C#N)ccc1-2 | -1 | -6 | -5 | -5 | 12 | /
O=C1c2ccccc2-c2n[nH]c3cccc1c23 | 5 | -6 | 6 | -4 | 23* | 33*
CCCn1c(=S)[nH]c2cc(C(=O)N3CCN(C)CC3)ccc2c1=O | / | / | / | / | 14* | 2
COc1ccc(-c2csc(NC(=O)CSc3nc(C)cs3)n2)cc1 | 6 | 5 | 0 | 1 | 2 | /
COc1ccccc1-c1cc(C(=O)NC2CCCC2)no1 | -1 | -4 | -4 | -4 | 2 | /
COc1ccc2c(c1O)Cc1ccccc1C2=O | -1 | 8 | 10 | 0 | 34* | 22*
CC(C)CCNC(=O)c1c(CSc2ccc(Cl)cc2)noc1C(=O)NCc1ccccc1 | 2 | 2 | 1 | -1 | -4 | /
COC(=O)c1ccccc1NC(=S)NC(=O)c1ccccc1 | 0 | -16 | 0 | -18 | 16* | 10
CC1c2ccccc2-c2ccccc2N1C (stereo unspecified) | 1 | -4 | 1 | -5 | -9 | /
CC(C)(C)c1cc(C(=O)N/N=C/c2ccc(-c3ccccc3[N+](=O)[O-])o2)n[nH]1 | 2 | -5 | -3 | 0 | 25* | 7
CN=C1S/C(=C\c2ccc(SC)cc2)C(=O)N1C | 2 | -8 | -7 | -2 | 1 | /
Cn1c(=O)c(NC2CCCCC2)c2c3c(cccc31)C(=O)c1ccccc1-2 | 64 | i | 369* | 53* | 118* | -99
COCCCNc1nc(N)c([N+](=O)[O-])c(N2CCCCCC2)n1 | -2 | -5 | 10 | -5 | 9 | /
Nc1cccc2c(O)cc(S(=O)(=O)O)cc12 | 117* | 15 | -12 | ? | 65* | 12
CCc1cccc(C)c1NC(=O)Cn1c(NCCO)nc2ccccc21 | 3 | 8 | -3 | -5 | 1 | /
CCOC(=O)C1(C)CCCN(C(=O)c2ccc(OC)c(OC)c2)C1 (stereo unspecified) | / | / | / | / | -1 | /
SMILES | LANA DNA inh | Cardiac RTF inh | cardiac RTF act | Keap1 Nrf2 FP | eLon inh | E coli Lon conf
Oc1ccccc1/C=N/c1c(-c2ccco2)nc2ccccn12 | 3 | -7 | 3 | 2 | 30* | 3
CCC(CC)C(=O)NCc1ccc2c(c1)cc(C)n2C | 1 | -8 | -1 | 1 | 10 | /
COc1cccc(C(=O)Oc2ccc3ccc(=O)oc3c2)c1 | 1 | -8 | -12 | -3 | 23* | 47*
O=C(N=Nc1c(O)[nH]c2ccc(Br)cc12)c1ccccc1-n1cccc1 | 1 | -4 | -9 | -5 | 24* | 4
CC1(C)CC(=O)C2=C(C1)Nc1ccccc1NC2c1ccc2c(c1)OCO2 (stereo unspecified) | 1 | -3 | 2 | 0 | 36* | 16*
COc1cccc(NC(=O)N(CCN(C)C)C(C)c2cccnc2)c1 (stereo unspecified) | 23 | 4 | -5 | -1 | -3 | /
CC1CCCCN1C(=O)Cn1nnc(-c2cccnc2)n1 (stereo unspecified) | 6 | -13 | 16 | 1 | 26* | 0
CCOc1ccc(N=Cc2ccc(N(C)C)cc2)c(O)c1 | / | / | / | / | 126* | 78*
Cc1cc(C(C)(C)C)oc1C(=O)N(CC(=O)NC1CCCC1)Cc1ccccc1Cl | 0 | -8 | -12 | -4 | 133* | 3
O=C(Cn1nc(-c2ccc(Cl)cc2)c2ccccc2c1=O)Nc1cccnc1 | 3 | -2 | 3 | -8 | 18* | 2
CC1CCCCN1CCNC(=O)c1cnn2ccccc12 (stereo unspecified) | 2 | -2 | -2 | -1 | 14* | -36
COc1cccc(NC(=O)C2CCN(S(=O)(=O)c3ccc4c(c3)CC(C)N4C(C)=O)CC2)c1 (stereo unspecified) | -1 | -7 | 6 | -2 | -4 | /
NS(=O)(=O)c1ccc(NS(=O)(=O)c2ccc(C3CNC(=O)C3)cc2)cc1 (stereo unspecified) | 0 | 0 | -3 | -4 | 19* | 7
CC(=O)N1CC=C2C(C#N)=C(N)C(C#N)(C#N)C(CCc3ccccc3)C2C1 (stereo unspecified) | 0 | -12 | 7 | -10 | 5 | /
CC1Sc2ccc(S(=O)(=O)N3CCC(C(=O)NCC(C)c4ccccc4)CC3)cc2NC1=O (stereo unspecified) | -1 | 3 | -4 | -7 | -4 | /
COc1cccc(/C=N/Nc2nc3ccccc3n3cnnc23)c1 | -1 | -7 | 4 | -7 | -29 | /
CCOC(=O)N1CCN(C(=O)C[C@@H]2C[C@@]3(C(=O)OCC)CCCC=C3N(Cc3ccc(Cl)cc3Cl)C2=O)CC1 | / | / | / | / | 0 | /
Cc1ccc(S(=O)(=O)N2[C@H](C(C)C)[C@H]3[C@H]4C(=O)N(c5ccccc5)C(=O)[C@H]4CC(=O)[C@H]3[C@@H]2c2ccccc2)cc1 | / | / | / | / | 0 | /
C/C(=N\NC(=S)NCCc1ccccc1)c1cccs1 | 13 | -13 | 7 | -3 | 101* | 57*
CC(=O)c1ccc(NC(=O)c2cccc(N3C(=O)c4ccccc4C3=O)c2)cc1 | 0 | 3 | -5 | -1 | 4 | /
CC(OC(=O)c1ccc(CN2CCCC2=O)cc1)C(=O)Nc1ccc(Cl)cc1 (stereo unspecified) | 0 | -2 | -2 | -2 | 24* | 60*
COc1ccc(NC(=O)CCC(=O)c2ccc(Cl)cc2)cn1 | 7 | -11 | 0 | 1 | -2 | /
O=C(c1cc2ccccc2o1)N1CCN(S(=O)(=O)c2ccccc2)CC1 | 0 | -16 | 3 | -5 | 19* | -7
CC(C)c1ccc(NC(=O)CSc2n[nH]c(=O)n2C2CC2)cc1 | 1 | -6 | -4 | 0 | -12 | /
Cc1ccccc1-n1c(SCc2c(C)noc2C)nnc1-c1cccnc1 | 3 | -42 | 22 | -1 | 63* | 45*

Screening data: PubChem BioAssay, several laboratories
